Results filed as inconclusive are left out. Active and inactive are the calls of the source. Unless noted, calls follow the shape of the dose curve; as a rule, active = well fitted curve in the direction sought with a large enough effect in the repeat runs; inconclusive = weak or mixed curves; inactive = no such curve, though single readings can be large; an effect the other way counts as inactive or inconclusive. Positions of bridges follow the written chain, without caps; N, C: chain ends. Non-standard residues stand in square brackets, D forms with d. Residues, ends and D or L forms follow the SMILES beside them. *: point of attachment. X2 = CC[C@H](C)CCCCC(=O)*; Dab = NCC[C@H](N)C(=O)O
Experiments:
[1] = qHTS assay to identify small molecule antagonists of the glucocorticoid receptor (GR) signaling pathway - cell viability counter screen (AID 720693); also: nearly all actives have a fitted effect of over 55% in size
[2] = qHTS assay for identifying genotoxic compounds that show differential cytotoxicity against isogenic chicken DT40 cell lines with known DNA damage response pathways - Rev3 mutant cell line (AID 743014); also: nearly all actives have a fitted effect of over 55% in size; also: potency is read from the fitted curve at half-maximal effect
[3] = qHTS assay for identifying genotoxic compounds that show differential cytotoxicity against isogenic chicken DT40 cell lines with known DNA damage response pathways - Rad54/Ku70 mutant cell line (AID 743015); also: nearly all actives have a fitted effect of over 60% in size; also: potency is read from the fitted curve at half-maximal effect
[4] = qHTS assay to identify small molecule antagonists of the androgen receptor (AR) signaling pathway - cell viability counter screen (AID 743033; also: nearly all actives have a fitted effect of over 45% in size; also: potency is read from the fitted curve at half-maximal effect)
[5] = qHTS assay to identify small molecule antagonists of the androgen receptor (AR) signaling pathway using the MDA cell line - cell viability counter screen (AID 743041; also: nearly all actives have a fitted effect of over 45% in size; also: potency is read from the fitted curve at half-maximal effect)
Outline: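 qHTS viability read-out; MDA-kb2 AR-luc; R1881-stimulated; 16 h exposure at 37C, 0% CO2; CellTiter-Fluor, 30 min; fluorescence intensity.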

[6] = qHTS assay for identifying genotoxic compounds that show differential cytotoxicity against isogenic chicken DT40 cell lines with known DNA damage response pathways - wild type cell line (AID 743012); also: nearly all actives have a fitted effect of over 60% in size; also: potency is read from the fitted curve at half-maximal effect
Outline: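 Viability by ATP luminescence (CellTiter-Glo, 30 min RT) after 40 h compound treatment at 37 C/5% CO2, using 300 parental DNA repair-proficient DT40 cells per well.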

[7] = molecular target: Androgen receptor (Homo sapiens) (UniProt P10275); test: qHTS assay to identify small molecule antagonists of the androgen receptor (AR) signaling pathway (AID 743035; active = well fitted inhibition curve with a large enough effect in the signal ratio in the repeat runs, not every such curve was filed as active; the % refers to the signal ratio; also: potency is read from the fitted curve at half-maximal effect)
Outline: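 Antagonist mode: AR-bla HEK293 cells co-treated with test compounds and agonist R1881 for 16 h at 37C, 5% CO2. Beta-lactamase activity read as FRET fluorescence after 2 h room-temperature substrate loading.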

[8] = molecular target: Androgen receptor (Homo sapiens) (UniProt P10275); test: qHTS assay to identify small molecule agonists of the androgen receptor (AR) signaling pathway (AID 743036; active = well fitted activation curve with a large enough effect in the signal ratio in the repeat runs, with a control signal flat, not every such curve was filed as active; the % refers to the signal ratio)
Outline: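 HEK293 cells stably carrying a UAS-driven beta-lactamase reporter (GeneBLAzer AR-UAS-bla-GripTite) were plated at 2,000 cells/well, rested 4 h at 37C, then exposed to compounds in DMSO for 16 h. LiveBLAzer B/G FRET substrate was added for 2 h at room temperature; fluorescence read.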

[9] = molecular target: Androgen receptor (Homo sapiens) (UniProt P10275); test: qHTS assay to identify small molecule agonists of the androgen receptor (AR) signaling pathway using the MDA cell line (AID 743040; also: nearly all actives have a fitted effect of over 20% in size; also: potency is read from the fitted curve at half-maximal effect)
Outline: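 Agonist activity is measured as luciferase luminescence in human MDA-kb2 cells whose MMTV reporter responds to both AR and GR. Compounds in DMSO incubate 16 h at 37C, 0% CO2, and ONE-Glo is read after 30 min.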

[10] = molecular target: Androgen receptor (Homo sapiens) (UniProt P10275); test: qHTS assay to identify small molecule antagonists of the androgen receptor (AR) signaling pathway using the MDA cell line (AID 743042; also: nearly all actives have a fitted effect of over 55% in size; also: potency is read from the fitted curve at half-maximal effect)
Outline: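 MDA-kb2 cells (human breast carcinoma, stably carrying an MMTV-luciferase reporter responsive to AR and GR) were plated at 3,000 cells/well and preincubated 5 hr at 37C, then given compound plus R1881 agonist for 16 h. ONE-Glo luminescence was read.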

Measured: Potency

Androgen receptor (Homo sapiens), sequence (P10275 whole entry, looked up): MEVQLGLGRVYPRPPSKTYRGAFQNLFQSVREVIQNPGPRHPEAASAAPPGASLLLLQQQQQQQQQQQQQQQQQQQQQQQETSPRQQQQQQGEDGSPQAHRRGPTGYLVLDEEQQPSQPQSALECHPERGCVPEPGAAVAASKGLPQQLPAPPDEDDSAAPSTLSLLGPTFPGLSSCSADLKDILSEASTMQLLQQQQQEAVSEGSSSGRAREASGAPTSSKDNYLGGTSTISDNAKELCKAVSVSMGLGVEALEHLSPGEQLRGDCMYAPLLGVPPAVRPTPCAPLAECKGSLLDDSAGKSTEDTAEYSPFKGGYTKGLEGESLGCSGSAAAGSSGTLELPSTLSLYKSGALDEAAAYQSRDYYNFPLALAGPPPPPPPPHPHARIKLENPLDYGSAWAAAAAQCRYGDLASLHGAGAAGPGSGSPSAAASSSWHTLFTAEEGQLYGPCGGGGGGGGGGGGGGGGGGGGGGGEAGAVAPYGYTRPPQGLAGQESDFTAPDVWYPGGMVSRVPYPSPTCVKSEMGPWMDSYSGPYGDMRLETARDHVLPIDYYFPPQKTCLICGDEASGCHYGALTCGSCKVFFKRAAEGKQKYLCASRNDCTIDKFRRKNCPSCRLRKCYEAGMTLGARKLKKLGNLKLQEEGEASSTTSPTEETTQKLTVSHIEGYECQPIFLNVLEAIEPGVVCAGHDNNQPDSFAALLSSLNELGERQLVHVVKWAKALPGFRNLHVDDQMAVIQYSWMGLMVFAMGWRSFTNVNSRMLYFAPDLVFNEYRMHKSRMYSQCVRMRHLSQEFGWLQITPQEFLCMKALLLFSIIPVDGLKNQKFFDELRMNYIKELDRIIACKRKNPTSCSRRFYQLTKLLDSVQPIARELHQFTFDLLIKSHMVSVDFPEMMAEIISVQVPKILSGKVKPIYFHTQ

CCCCCCCCCCCCCCCCCC[N+](C)(C)CCC[Si](OC)(OC)OC
active: [2] 18.8 µM | [3] 10.6 µM
inactive: [1] | [4] | [5]

Cn1c(=O)c2c(ncn2CCOC(=O)C(C)(C)Oc2ccc(Cl)cc2)n(C)c1=O
inactive: [1] | [2] | [4] | [5]

C#C[C@]1(O)CC[C@H]2[C@@H]3CCC4=CC(=O)CC[C@@H]4[C@H]3C(=C)C[C@@]21CC
inactive: [1] | [4] | [5]
active: [6] 29.8 µM

CS(=O)(=O)c1ccc(C2=C(c3ccccc3)C(=O)OC2)cc1
inactive: [1] | [2] | [3] | [4] | [5]

CNCC(O)c1ccc(OC(=O)C(C)(C)C)c(OC(=O)C(C)(C)C)c1 (configuration not stated)
inactive: [1] | [4] | [5]
active: [6] 12.7 µM

COc1ccc2c(=O)c(C)c(-c3ccccc3)oc2c1CN(C)C
active: [3] 18.8 µM
not listed: [5] | [6]
inactive: all other assays above

O=C(OC1C[C@@H]2CC3C[C@H](C1)N2CC3=O)c1c[nH]c2ccccc12 (some centres not stated)
active: [6] 26.6 µM
inactive: [1] | [4] | [5]

C[N+]1(C)[C@@H]2CC(OC(=O)C(O)(c3cccs3)c3cccs3)C[C@H]1[C@@H]1O[C@@H]12 (some centres not stated)
inactive: [1] | [2] | [3] | [5]

O=S(=O)(O)c1cc(O)c2c(N=Nc3ccc(Nc4ccccc4)c4c(S(=O)(=O)O)cccc34)cc(S(=O)(=O)O)cc2c1
active: [2] 11.9 µM | [3] 13.3 µM | [10] 16.8 µM
not listed: [5] | [6]
inactive: all other assays above

O=C(O)c1cc2ccccc2c(Cc2c(O)c(C(=O)O)cc3ccccc23)c1O
inactive: [1] | [3] | [4] | [5]

O=C(O)c1c(Cl)c(Cl)c(Cl)c(Cl)c1-c1c2cc(I)c(=O)c(I)c-2oc2c(I)c(O)c(I)cc12
active: [9] 13.3 µM | [5] 24.8 µM
not listed: [3] | [6]
inactive: all other assays above

CC(C)CN(C[C@@H](O)[C@H](Cc1ccccc1)NC(=O)O[C@H]1CO[C@H]2OCC[C@H]21)S(=O)(=O)c1ccc(N)cc1
active: [3] 29.8 µM
inactive: [1] | [2] | [4] | [5]

CC(C)(C)NC(=O)[C@H]1CC[C@H]2[C@@H]3CC=C4C=C(C(=O)O)CC[C@]4(C)[C@H]3CC[C@]12C
not listed: [3] | [6] | [8]
inactive: all other assays above

C=CCCCCCCCCC(=O)OC
inactive: [1] | [6] | [4] | [5]

CCOC(=O)O[C@]1(C(=O)COC(=O)CC)CC[C@H]2[C@@H]3CCC4=CC(=O)C=C[C@]4(C)[C@H]3[C@@H](O)C[C@@]21C
inactive: [1] | [6] | [5] | [10]
active: [7] 2.04 µM | [9] 0.0507 µM

COc1ccc(C[C@@H](C)NC[C@H](O)c2ccc(O)c(NC=O)c2)cc1
active: [6] 29.8 µM
inactive: [1] | [4] | [5]

CC[C@H](C)CCCCC(=O)N[C@@H](CCN)C(=O)N[C@H](C(=O)N[C@@H](CCN)C(=O)N[C@H]1CCNC(=O)[C@@H]([C@H](C)O)NC(=O)[C@H](CCN)NC(=O)[C@H](CCN)NC(=O)[C@H](CC(C)C)NC(=O)[C@@H](CC(C)C)NC(=O)[C@H](CCN)NC1=O)[C@@H](C)O (X2-[Dab]T[Dab][Dab][Dab][dL]L[Dab][Dab][dT]; lactam 4-C)
inactive: [1] | [6] | [5]

CC#CCC(C)[C@H](O)/C=C/[C@@H]1[C@H]2C/C(=C/CCCC(=O)O)C[C@H]2C[C@H]1O (some centres not stated)
inactive: [1] | [2] | [3] | [4] | [5]

CC(=O)OCC(=O)[C@@]12OC3(CCCC3)O[C@@H]1C[C@H]1[C@@H]3CCC4=CC(=O)C=C[C@]4(C)[C@@]3(F)[C@@H](O)C[C@@]12C
inactive: [1] | [2] | [5]

O=C(O)c1cc(N=Nc2ccc(O)c(C(=O)O)c2)ccc1O
inactive: [1] | [3] | [4] | [7] | [9] | [10]

CCCCC[C@H](O)/C=C/[C@H]1[C@H](O)CC(=O)[C@@H]1CCCCCCC(=O)O
inactive: [1] | [2] | [5]

CCCCCCCCCCCCCCCCCCOP(=O)([O-])OC1CC[N+](C)(C)CC1
inactive: [1] | [2] | [4] | [5]
active: [3] 14.6 µM

Cc1cc(/C=C/c2ccc3cc(N(C)C)ccc3[n+]2C)c(C)n1-c1ccccc1
active: [4] 4.56 µM | [5] 2.66 µM
inactive: [1]

COc1ccc(C(=O)Nc2ccccc2CCC2CCCCN2C)cc1 (configuration not stated)
inactive: [1] | [3] | [5]

C=Cc1c(C)c2cc3nc(cc4[nH]c(cc5nc(cc1[nH]2)C(C)=C5CCC(=O)OC)c(CCC(=O)O)c4C)[C@@]1(C)C3=CC=C(C(=O)OC)[C@H]1C(=O)OC
inactive: [1] | [4]

Source: PubChem BioAssay (Tox21)
